High-throughput results (PubChem BioAssay)
This is a sample that favours compounds with a hit; in the whole collection about 4% have one here.
Anthrax LF inh2 – blocks Bacillus anthracis lethal factor protease; P15917; multiplex microsphere protease cleavage assay, LF; inhibition, % at 10 µM; 0.12% of 360,000 active; AID 588501; further: plate controls were buffer without enzyme for full effect and enzyme alone for no effect
BoNT-A LC inh2 – blocks Botulinum neurotoxin A light chain protease | multiplex microsphere protease substrate cleavage, flow cytometry | inhibition, % at 10 µM | 0.17% of 360,000 active | AID 588499; further: plate controls were buffer without enzyme for full effect and enzyme alone for no effect
Autofluor counter – flagged as autofluorescent in microsphere protease counterscreen; compound autofluorescence counterscreen, microsphere flow cytometry; hits give high values; fluorescence intensity (no concentration beside the values); 3.1% of 360,000 active; in the data active means fluorescence intensity above about 16000; inconclusive means no clear call, values can overlap the other calls
BoNT F protease – blocks Botulinum neurotoxin F light chain protease. Multiplex microsphere protease cleavage assay, flow cytometry. inhibition, % at 10 µM. 0.22% of 360,000 active. AID 588497; in the data active means inhibition above about 35%, passing the limit was not always enough; inconclusive means no clear call, values can overlap the other calls; further: plate controls were buffer without enzyme for full effect and enzyme alone for no effect
VHR inh abs – blocks human VHR1 dual specificity phosphatase; P51452; recombinant VHR phosphatase, pNPP absorbance; inhibition, % at 13.3 µM; 0.52% of 290,000 active; in the data active means inhibition above about 50%
MazF activator – activators of E. coli MazEF toxin-antitoxin RNase. activation, % at 20 µM. P0AE70. AID 504720. 0.32% of 350,000 active. FAM/BHQ RNA-DNA oligo cleavage fluorescence, 5 h; in the data active means activation above about 50%
* hit, by the source's call. Unless noted, no stated cut-off is given here; in the data, active means inhibition above about 30%; inconclusive means no clear call, values can overlap the other calls; inactive means below that.

For Cc1ccc(OCc2nc(-c3ccc(Cl)cc3)n[nH]2)cc1 the results were Anthrax LF inh2 -12, BoNT-A LC inh2 2, Autofluor counter 19787*, BoNT F protease 1, VHR inh abs -14 and MazF activator -9.
For COc1ccc(-c2noc(CCC(N)=O)n2)cc1OC the results were Anthrax LF inh2 -4, BoNT-A LC inh2 inconclusive, Autofluor counter 22164*, BoNT F protease -8, VHR inh abs 18 and MazF activator -5.
COC(=O)c1c(C(=O)OC)c2n(c1C)Cc1ccccc1C2 was read as Anthrax LF inh2 -3, BoNT-A LC inh2 -1, Autofluor counter 22637*, BoNT F protease 0, VHR inh abs 26 and MazF activator 11.
`COC(=O)Nc1nnc(-c2ccc(OC)cc2)s1` gave Anthrax LF inh2 5, BoNT-A LC inh2 -4, Autofluor counter 3419, BoNT F protease inconclusive, VHR inh abs -13 and MazF activator -1.
CCc1nnc(NC(=O)CSc2nc(-c3ccc(F)cc3)cc(-c3ccccc3)c2C#N)s1 was read as Anthrax LF inh2 -1, BoNT-A LC inh2 0, Autofluor counter 2505, BoNT F protease -3, VHR inh abs 32 and MazF activator 63*.
`CCC1Oc2ccccc2N(CC(=O)NCCc2ccc(OC)c(OC)c2)C1=O` (stereo not given) gave Anthrax LF inh2 -1, BoNT-A LC inh2 0, Autofluor counter 4155, BoNT F protease 3, VHR inh abs 20 and MazF activator 4.
For CC1(C)c2ssc(=S)c2-c2ccccc2N1C(=O)CSC1=NCCS1 the results were Anthrax LF inh2 3, BoNT-A LC inh2 1, Autofluor counter 3659, BoNT F protease 4, VHR inh abs 2 and MazF activator 8.
Screening C(=C\c1ccccc1)/CN1CCN(c2ncnc3c2oc2ccccc23)CC1 returned Anthrax LF inh2 -5, BoNT-A LC inh2 inconclusive, Autofluor counter 17552*, BoNT F protease -2, VHR inh abs 15 and MazF activator -15.
For Cc1ccc(S(=O)(=O)CC(CN2CCOCC2)N2CCOCC2)cc1 (stereo not given) the results were Anthrax LF inh2 0, BoNT-A LC inh2 0, Autofluor counter 2503, BoNT F protease -2, VHR inh abs 19 and MazF activator 1.
`O=C1COc2ccc(C(=O)CSc3nnnn3-c3ccccc3)cc2N1` gave Anthrax LF inh2 -3, BoNT-A LC inh2 0, Autofluor counter 3143, BoNT F protease -19, VHR inh abs 21 and MazF activator 16.
`N#Cc1ccccc1/C=N/Nc1nc(-c2ccccc2)c2cc(Cl)ccc2n1` gave Anthrax LF inh2 -1, BoNT-A LC inh2 1, Autofluor counter 3917, BoNT F protease 6, VHR inh abs 14 and MazF activator -6.
COCCCNC(=O)c1ccc2c(=O)n(CC3CCCO3)c(=S)[nH]c2c1 (stereo not given) was read as Anthrax LF inh2 -7, BoNT-A LC inh2 0, Autofluor counter 16266*, BoNT F protease -4, VHR inh abs 27 and MazF activator -9.
CC1(C)Cc2c(sc3nc[nH]c(=O)c23)CO1 was read as Anthrax LF inh2 -2, BoNT-A LC inh2 0, Autofluor counter 2432, BoNT F protease -2, VHR inh abs 25 and MazF activator 3.
`Cc1ccc(Cn2c(C(=O)NCCCN3CCOCC3)cc3sccc32)cc1` gave Anthrax LF inh2 -5, BoNT-A LC inh2 -2, Autofluor counter 24158*, BoNT F protease -3, VHR inh abs 24 and MazF activator -6.
`CCOc1ccc(C(=O)NNC2CC(=O)N(CCc3ccccc3)C2=O)cc1OC` (stereo not given) gave Anthrax LF inh2 2, BoNT-A LC inh2 0, Autofluor counter 2686, BoNT F protease -1, VHR inh abs 5 and MazF activator 6.
Screening Cn1c(-c2cccc(Br)c2)cnc1NCc1cccnc1 returned Anthrax LF inh2 -2, BoNT-A LC inh2 -2, Autofluor counter 23394*, BoNT F protease -4, VHR inh abs 31 and MazF activator 0.
For CCOC(=O)c1c(NC(=O)C(C)Sc2cccc[n+]2[O-])sc2c1CCN(Cc1ccccc1)C2 (stereo not given) the results were Anthrax LF inh2 8, BoNT-A LC inh2 45*, Autofluor counter 8502, BoNT F protease 12, VHR inh abs 5 and MazF activator -48.
Screening CN1CCN(c2ccccc2NC(=O)c2cccc([N+](=O)[O-])c2)CC1 returned Anthrax LF inh2 -16, BoNT-A LC inh2 0, Autofluor counter 3821, BoNT F protease -33, VHR inh abs 35 and MazF activator 10.
Screening COc1ccc(NC(=O)CN2CCN(CC(=O)Nc3ccccc3Cl)CC2)cc1Cl returned Anthrax LF inh2 -5, BoNT-A LC inh2 -1, Autofluor counter 2462, BoNT F protease -13, VHR inh abs 51* and MazF activator 0.
